# Assay outcomes deposited in PubChem by Broad Institute.
# NSD2 HMT inh = inhibitors of human histone methyltransferase NSD2; O96028; NSD2 peptide methylation, AlphaScreen, 120 min; inhibition, % at 12.5 µM; 0.54% of 310,000 active; AID 743445; in the data active = inhibition above about 50%
# MITF act = activators of MITF-driven TRPM1 promoter activity in SK-MEL-5 cells | activation, % at 12.5 µM | SK-MEL-5 TRPM1-promoter luciferase, 24 h; % of positive control, neutral wells = 0 | AID 588334 | 0.75% of 300,000 active;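 active = mean activation of at least 80% with every replicate also reaching 80%; inconclusive = mean reaches 80% but some replicate falls short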
# PfHsp90 set2 = inhibits growth of yeast expressing Plasmodium falciparum Hsp90; S. cerevisiae expressing PfHsp90, BacTiter-Glo ATP, 48 h; yeast lacking PDR1 and PDR3 efflux regulators; inhibition, % at 9.4 µM; 0.32% of 310,000 active; AID 504621;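 active = every replicate shows inhibition above about 80%, whatever the replicate mean, limit read from the data; inconclusive = mean inhibition reaches the set limit but some replicate falls short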
# Wnt act = activates Wnt/beta-catenin signaling in a reporter cell assay. activator, plate reader. 1.2% of 300,000 active. activation, % at 9.35 µM; in the data active = activation above about 30%, passing the limit was not always enough; inconclusive = no clear call, values can overlap the other calls
# MITF TRPM1 inh = MITF TRPM1 promoter inhibition in SK-MEL-5 cells. SK-MEL-5 TRPM1 promoter luciferase, 24 h. inhibition, % at 12.5 µM. 0.83% of 330,000 active. AID 488899;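 active = mean inhibition across replicates of 60% or more, whatever share of single replicates reaches that level; inconclusive = some that reach 60%, reason not given; inactive = mean inhibition across replicates below 60%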
# Glyco luc inh = blocks N-linked glycosylation in D54 reporter cells. reporter increase, % at 12.5 µM. 0.23% of 360,000 active. D54 ERlucT glycosylation luciferase reporter, 24 h; percent of 100 nM tunicamycin response. AID 588692;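 active = mean luciferase reporter signal, scaled so untreated is 0 and the glycosylation-blocking control 100, at or above a set limit in every replicate; inconclusive = mean reaches the limit but not every replicate does; inactive = mean below the limit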;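 also: luciferase carries N-glycosylation sites so blocking glycosylation raises the light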
# A number is an active result; – = inactive; ? = inconclusive; · = no result given. A selection: hits, their analogues and other compounds. The true share with any hit is near 2.9%.
SMILES,NSD2 HMT inh,MITF act,PfHsp90 set2,Wnt act,MITF TRPM1 inh,Glyco luc inh
c1ccc(-c2nc(C3CCCCC3)no2)cc1,–,·,–,·,–,–
Cc1ccc(S(=O)(=O)NC(=O)NCC2CCN(S(=O)(=O)c3ccccc3)CC2)cc1,–,–,–,–,–,–
COc1ccc(/C=C/C(=O)Oc2cccc(/C=N/NC(=O)Cc3ccc(Br)cc3)c2)cc1,–,–,–,–,–,–
CCOc1ccc(-c2nnc(-c3cccs3)o2)cc1,–,–,–,31.3,–,–
COc1ccc(-c2ccc3ccccc3n2)cc1,·,–,–,–,–,–
O=C1c2cc(F)ccc2-n2c1nc1ccccc1c2=O,–,–,89.6,–,98.3,–
CCCc1cc(C(=O)Nc2nccs2)cs1,–,95.0,·,·,–,–
ClCc1nc2ccccc2c2ccccc12,–,–,–,–,–,63.0
COc1ccc(-c2cc(C(F)(F)F)nc(S(=O)(=O)CCCC(=O)Nc3cccnc3Cl)n2)cc1OC,–,–,–,–,79,–
CC(C(=O)NCc1ccccc1Cl)n1cc([N+](=O)[O-])cn1 (stereo unspecified),–,–,–,–,–,–
COc1cccc(NC(=O)c2ccccc2F)c1,·,87,–,?,–,–
O=C1c2cccn2CC2Cc3ccccc3N12 (stereo unspecified),–,·,·,·,·,·
Nc1nc(-c2ccccc2)c(-c2ccccc2)o1,–,·,–,–,–,–
O=C(Cc1ccccc1)NC(=S)Nc1ccc2oc(-c3ccccc3F)nc2c1,–,125.3,–,·,–,–
O=C(NC(=S)Nc1ncc(Br)cc1Br)c1cncc(Br)c1,–,–,–,–,–,–
COc1ccc(C2CC(=O)C(c3ccc(C#N)cc3)=CN2Cc2ccccc2)cc1 (stereo unspecified),·,·,·,–,·,·
Cc1ccnc(NC(=O)c2cccc(NC(=O)c3ccccc3Cl)c2)c1,–,·,·,·,·,·
Nc1ncnc2c1ncn2[C@@H]1O[C@H](COP(=O)(O)O)[C@@H](O)[C@H]1O,·,–,–,–,–,–
C[C@H](O)[C@@H]1C(=O)N2CCc3c([nH]c4c(-c5ccccc5)cccc34)[C@@H]2C[C@@H]1N(C)C(=O)OCc1ccccc1,·,·,·,–,·,·
Cc1ccc(NC(=O)c2cc(S(=O)(=O)N(C)C)ccc2N2CCCC2)cc1S(=O)(=O)N(C)C,–,–,·,–,–,60
Cc1nc(Nc2nc(-c3ccccc3)cc(=O)[nH]2)nc2ccccc12,–,–,–,·,–,103
O=C1Nc2cc(C(=O)NCCCN3CCCC3)ccc2S/C1=C\c1ccccc1,–,–,–,–,96,–
COc1ccc(-c2sc3ccccc3c2/C=C/c2ccncc2)cc1,·,–,106,–,–,–
CCOC(=O)N1CCC2(CC1)C(C#N)=C(N)Oc1n[nH]c(CSc3ccc(C)cc3)c12,–,·,–,70,–,–
CCc1nc2ccc(C(=O)NCCc3ccccn3)cn2c1N(CC)CCOC,–,·,·,–,·,–
SMILES,NSD2 HMT inh,MITF act,PfHsp90 set2,Wnt act,MITF TRPM1 inh,Glyco luc inh
O=C(Nc1ccc2nc(-c3ccccc3)[nH]c2c1)c1ccco1,–,·,·,54,–,–
O=C(O)c1ccc(N/N=C/c2ccc3nccnc3c2)cc1,–,–,–,–,99,–
COc1ccccc1CNC(=O)COc1ccccc1C(=O)c1cnn(-c2ccccc2)c1,–,89,–,58,–,–
Cc1cc(C(=O)COc2ccccc2[N+](=O)[O-])c(C)n1C1CC1,·,–,–,?,–,–
Oc1ccccc1/C=N/Nc1cccc2cccnc12,–,·,·,67.2,–,–
O=S(=O)(CC(CN1CCOCC1)N1CCOCC1)c1ccccc1 (stereo unspecified),–,–,–,·,–,–
Cc1ccc(N2C(=O)c3ccc(N)cc3C2=O)cc1,–,·,·,68.8,–,–
CC(Oc1ccc2c(c1)c1ccnc3c4ccccc4c(=O)n2c13)C(=O)NCCN1CCOCC1 (stereo unspecified),·,·,–,–,·,74
O=C(COC(=O)c1ccc(O)cc1O)c1ccc2c(c1)OCO2,–,–,–,44,–,–
Cc1cccc(S(=O)(=O)NNC(=O)c2sc(C)nc2C)c1,–,–,–,–,–,–
O=C(CSc1nnc(-c2ccco2)n1-c1ccc(Cl)cc1)Nc1ccccc1-c1ccccc1,–,·,·,·,·,·
CC1(C)CC(=O)/C(=N/Nc2ccc(Cl)cc2)CO1,–,–,–,51.7,–,–
